Measured values as given in the OligoGym collection.

target: DUSP3; assay: pooled miR-30 sensor sort-seq; sequence = guide strand; conditions: shRNA
Note: reference of the scale not given here.

Sequence | sensor-assay potency score (higher = more potent)
TTCAAAGTAAGCGCTGAGGTTG | -0.662
TGTGATGCCGGAGTCCTTGTAG | 0.0865
TTGACGTGCATGAAGGACCTGC | 0.645
TATGTGATGCCGGAGTCCTTGT | -1.17
AGACTTGACGTCCATCTTCTGC | -1.63
TAGAAGTTGGCATTGGTGTTGA | 0.772
TAGTCTGTCATTGAGCTGGCAG | -0.572
TAGTTTCTGCAGCTTGGGGATG | -1.37
TCTGTCATTGAGCTGGCAGAGC | -1.17

target: DUSP5; assay: as above; conditions: shRNA

Sequence | sensor-assay potency score (higher = more potent)
TTTACATCCACGCAACACTCAG | -1.07
TTGGCGAGGAACTCGCACTTGG | -0.725
TTTGAGGAAGTAGACCCGCGGG | -0.969
TTGAGGAAGTAGACCCGCGGGC | -0.647
TTACATCCACGCAACACTCAGG | -0.32
TTGACGTTGAGCGAGCCGCGCA | -0.861
TTAAAAACAAAAATCACAGTTG | 0.309
TTCTGCTGAGCTCTGAGACTGT | -0.115
ATGCATGGTAGGCACTTCCAAG | -1.82
TAGTGTAGGTGGGTCGCGCAGG | -0.939
TTGAGTGGGTAGGCACCGGTGC | -0.999
TACAGTAGTCAGCACATGCTGT | -0.0745
TAGAAAGTCTCATATCCCCCTT | -0.306
TAGCGCGCCGACACCGCGCCGC | -0.777
ATTCCGAGTAGAAAGTCTCATA | -1.1
TGTAGCTGACATTTACCACTGG | 0.536
TCCTCTCGCAGCTTCTGCCAGT | -1.18
TATTGCTTCTTGAAAGTGGGAG | 0.394
TTCATAAGGTAAGCCATGCAGA | -0.386
TAGCTGACATTTACCACTGGTT | -0.934
TCCATTTGTAGTGTAGGTGGGT | -0.0708
TTGTAGTGTAGGTGGGTCGCGC | -0.607
TCTCACTCTCAATCTTCTCTTG | -0.536
TTCCCTGACACAGTCAATGAAG | -1.14

target: EAPP; assay: as above; conditions: shRNA

Sequence | sensor-assay potency score (higher = more potent)
TTCATTACAAACATTGCTCTAT | 0.525
TTTCTTCCACATCTGTCTCTGC | -0.196
AAAGACTTCATCCTTGTCGTAG | -0.0566
TTGGTCACCTGTACTGCTCTGT | 0.00284
TCATCGTAGTACCTTGTCGGAG | -1.04
TTCCACATCTGTCTCTGCCTTC | 0.205
TACTGCTCTGTCTTCATCCTCG | 0.413
